Screening data from PubChem.
An excerpt weighted towards active compounds, which were near 12% of everything screened.
HP1b binding inh – inhibitors of HP1-beta chromodomain binding to methylated histone tails; P83916; AlphaScreen HP1-beta / biotin-H3K9me3 peptide binding; Potency, µM (series often up to 114 µM), inactives show at the top dose activity change, negative = inhibition, actives largely listed as inhibitors; 0.56% of 390,000 active; AID 540317; also: potency is read from the fitted curve at half-maximal effect; nearly all actives have a fitted effect of over 70% in size
Target sequence (P83916 whole entry, looked up): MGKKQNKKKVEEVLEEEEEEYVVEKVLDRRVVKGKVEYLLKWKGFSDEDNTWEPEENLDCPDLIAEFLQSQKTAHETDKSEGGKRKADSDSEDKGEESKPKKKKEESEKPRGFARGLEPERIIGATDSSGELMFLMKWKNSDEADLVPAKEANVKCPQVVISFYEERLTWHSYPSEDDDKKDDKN
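HP1-beta protein (50 nM final) preincubated 30 min at room temperature with biotinylated H3(1-18)K9me3 peptide (50 nM) in PBS pH 7.4, 0.01% Tween-20, then compound added for 30 min. AlphaScreen streptavidin donor/nickel chelate acceptor beads (10 ug/mL final), 30 min dark, luminescence read.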
BAZ2B inh – BAZ2B (human) inhibition. AlphaScreen BAZ2B-H3K14Ac peptide displacement. 4.4% of 360,000 active. Potency, µM (series often up to 114 µM), without a hit: at the highest dose activity change, negative = inhibition, actives largely listed as inhibitors. Q9UIF8; also: potency is read from the fitted curve at half-maximal effect; % is scaled to controls: 0 for no effect and ±100 for the full control effect; nearly all actives have a fitted effect of over 60% in size
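AlphaScreen displacement: compounds (up to 110uM) incubated 30 min at room temperature with a preformed 50 nM BAZ2B/50 nM biotinylated H3K14Ac peptide complex in PBS pH 7.4 with Tween-20. Donor and acceptor beads at 10 ug/mL final added, 20 min light-protected before reading.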
PI5P4Ka inh – PI5P4K alpha (human) kinase inhibition | P48426 | PI5P4Kalpha enzyme, ADP-Glo luminescence, 60 min; active compounds read low | max response, % | 1.2% of 330,000 active; active = max response of -50% or lower; inconclusive = between -30% and -50%; inactive = -30% or higher; also: value at the top dose of about 77 µM; % is scaled to controls: 0 for no effect and ±100 for the full control effect
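PI5P4Kalpha ADP-Glo assay; 5 microM ATP final; 60 min RT reaction; HEPES pH 7.4/EGTA/CHAPS, 5% DMSO; controls lacking substrate or enzyme; luminescent end-point.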
JMJD2A Tudor inh – blocks the human JMJD2A Tudor domain; AlphaScreen JMJD2A-Tudor / H3K4me3 peptide binding; 4.4% of 390,000 active; O75164; Potency, µM (highest dose often 114 µM), inactives show at the highest dose activity change, negative = inhibition, most hits filed as inhibitors; also: potency is read from the fitted curve at half-maximal effect; % is scaled to controls: 0 for no effect and ±100 for the full control effect; nearly all actives have a fitted effect of over 50% in size
G9a block – G9a (human) methyltransferase inhibition | Q96KQ7 | G9a H3K9 monomethylation, AlphaScreen, 2 h | Potency, µM (doses to about 102 µM), without a hit: top-dose activity, negative = inhibition, most hits filed as inhibitors | 8.8% of 350,000 active | AID 504332; also: potency is read from the fitted curve at half-maximal effect; % is scaled to controls: 0 for no effect and ±100 for the full control effect; nearly all actives have a fitted effect of over 75% in size
Target sequence (Q96KQ7 913-1193 limits assumed): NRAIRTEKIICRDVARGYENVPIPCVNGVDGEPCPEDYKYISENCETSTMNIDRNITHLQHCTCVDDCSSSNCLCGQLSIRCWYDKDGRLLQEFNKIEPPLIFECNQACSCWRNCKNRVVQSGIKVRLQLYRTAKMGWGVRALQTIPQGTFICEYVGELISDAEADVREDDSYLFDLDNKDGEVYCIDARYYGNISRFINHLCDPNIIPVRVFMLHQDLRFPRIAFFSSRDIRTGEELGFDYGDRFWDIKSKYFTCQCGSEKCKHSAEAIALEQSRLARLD
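Using a bead-based AlphaScreen, monomethylated H3K9 product from 2 h room-temperature reactions (G9a 20 nM, peptide 500 nM, SAM 20 uM) was detected with 0.5 ug/mL rabbit anti-H3K9me1 antibody.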
PLK1 PBD inh – inhibitors of human PLK1 polo-box domain binding | Plk1 PBD binding of FITC phosphopeptide, fluorescence polarization | Potency, µM, for inactives: max response, negative = inhibition, usual class: inhibitors | 2.8% of 360,000 active | AID 720504; also: potency is read from the fitted curve at half-maximal effect; series mostly up to about 57 µM; % is scaled to controls: 0 for no effect and ±100 for the full control effect; nearly all actives have a fitted effect of over 65% in size
* = called active by the depositor; ? = inconclusive; . = no result given; [ ] = another dose, or the depositor's remark. Unless noted, calls follow the shape of the dose curve; as a rule, active = well fitted curve in the direction sought with a large enough effect; inconclusive = small, poorly fitted or top-dose-only effect, or another doubt; inactive = no such curve, though single readings can be large; an effect the other way counts as inactive or inconclusive.

SMILES	HP1b binding inh	BAZ2B inh	PI5P4Ka inh	JMJD2A Tudor inh	G9a block	PLK1 PBD inh
O=C(NN1CCOCC1)c1ccc(Br)cc1	12%	.	-5	-1%	.	-10%
CCC(C)n1c(=N)c(C(=O)NC2CCCCC2)cc2c(=O)n3cc(C)ccc3nc21 (centres undefined)	21%	3%	.	1%	-47%[59 µM]	.
Cc1cc(C)c2c(c1)C1C=CCC1C(C(=O)O)N2 (centres undefined)	20µM*	.	.	20µM*	.	.
O=C1C2CCCN2C(c2ccc(Br)cc2)N1c1ccc(F)cc1 (centres undefined)	52%	6%	3	-7%	5%	1%
COC(=O)c1scc(C)c1NC(=O)/C=C/C(=O)O	38%	-4%	-8	11%	1.8µM*	5%
Cc1cc(=O)n(Cc2c(F)cccc2Cl)c2c1c(C)nn2-c1cccc(F)c1	20%	-35%	.	-10%	-4%[59 µM]	.
CCOC(=O)c1ccc(NC2SC(=O)N(Cc3cccc(C(=O)O)c3)C2=O)cc1 (centres undefined)	41%	-5%	.	-21%	2.8µM*	.
COC(=O)c1c(C)[nH]c(O)c1C=Nc1ccc(C(C)C)cc1	?	35µM*	-8	45µM*	?	-8%
Cc1ccc(C23CC4CC(CC(C(=O)NC(C(=O)O)C(C)C)(C4)C2)C3)cc1 (centres undefined)	29%	-3%	-1	-15%	4%	-5%
Cc1ccc(-c2nn(-c3ccccc3)c3[nH]c(=O)c(CNCCN(C)C)cc23)cc1	.	-7%	.	.	8%[12.7 µM]	.
Nc1sc(-c2ccccc2)cc1-c1n[nH]c(=S)n1C1CCCCC1	35%	-4%	-5	-16%	4%[59 µM]	1%
Cc1ccc(NCc2nnc(SCC(=O)Nc3ncc(C)s3)n2CC2CCCO2)c(C)c1 (centres undefined)	27%	0%	-1	-18%	9%[59 µM]	-3%
O=c1ccc2[n+]([O-])c3ccc(O)cc3oc-2c1	?	10µM*	-23	-20%	10µM*	-27%
COc1ccc(CCNC(=O)C(NS(=O)(=O)c2ccc3c(c2)CCN3C(C)=O)C(C)C)cc1OC (centres undefined)	.	-19%	.	.	40µM*	.
Cc1c(C)c2cc(Cl)c(OC(C)C(=O)NCCN3CCOCC3)cc2oc1=O (centres undefined)	3%	-3%	-11	?	56%	24µM*
COc1cccc(NC(=O)CN(C)C(=O)c2ccc(-c3cccc(C(F)(F)F)c3)o2)c1	39%	-6%	-7	-15%	-24%	1%
CCCCN(C)CCNC(=O)c1nn(-c2ccc(OC)c(Cl)c2)c(=O)c2c1c1ccccc1n2C	34%	.	.	-26%	1%[59 µM]	.
Fc1ccc(-c2nc3ccncc3[nH]2)cc1	25%	-2%	-11	-13%[57.1 µM]	?	?
CC(C)(C)c1ccc(C2=NC(C)(C)N(CC(=O)Nc3ccc(F)c(F)c3)C2=O)cc1	36%	-6%	.	-3%	5%[59 µM]	.
CC1=C(C(=O)OCc2ccccc2)C(c2ccc(Cl)cc2)NC(=O)N1CCCC(=O)O (centres undefined)	32%	3%	-100*	-13%	-6%	2%
Cc1cc(/C=C2\SC(=O)N(C)C2=O)c(C)n1-c1ccc(O)cc1	-28%	50µM*	-3	?	79µM*	-15%
c1cnc(N2CCN(Cc3c[nH]c4ccccc34)CC2)nc1	6%	-8%	11	-22%	?	-7%
CC(=O)c1cccc(NC(=O)/C(=C/c2ccco2)NC(=O)c2ccco2)c1	16%	0%	0	-18%	74%	-2%
CCc1ccc(OCC(O)CN2CCN(c3ccc(OC)cc3)CC2)cc1 (centres undefined)	-16%	71µM*	7	35µM*	10µM*	-4%
CN1CCN(C(=O)CSc2nc(-c3cccs3)ccc2C#N)CC1	17%	1%	?	?	40µM*	0%
SMILES	HP1b binding inh	BAZ2B inh	PI5P4Ka inh	JMJD2A Tudor inh	G9a block	PLK1 PBD inh
C[N+]1=C(/C=C/Nc2ccccc2Cl)C(C)(C)c2ccccc21	-21%	-34%	1	?	7.9µM*	-11%
CC(CCN1C(N(C)C)=NC[C@@H]1C)c1ccccc1 (some centres undefined)	29%	-1%	0	-10%	-9%[2.33 µM]	7%
CN1CCN(C(=O)c2cccc3c(-c4ccc(F)c(F)c4)coc23)CC1	.	.	8	.	.	-2%
Cc1[nH]n(-c2ccccc2)c(=S)c1C=NCCCN=Cc1c(C)[nH]n(-c2ccccc2)c1=S	14µM*	?	-76*	2µM*	1.8µM*	17µM*
O=C(O)CSc1nnc(CNc2ccc(F)cc2)n1-c1ccccc1	74%	79µM*	-16	-16%	-128%	-4%
CCN(c1ccccc1)S(=O)(=O)c1ccc(Oc2ccc(-n3ccnc3)cc2)nc1	-6%	?	0	89µM*	23%[59 µM]	-2%
Cc1ccc(C(=O)N2CCSC2=S)cc1	?	-32%	-5	-26%	-7%	?
CC(=O)c1cccc(S(=O)(=O)N2CCN(CCOc3ccccc3)CC2)c1	40%	2%	-1	?	-51%[2.33 µM]	?
O=C(c1ccncc1)N(c1ccc2oc3c(c2c1)CCCC3)S(=O)(=O)c1ccc(F)cc1	4%	?	-5	-24%	79µM*	-2%
O=C(C[n+]1cc(-c2ccc(Cl)cc2)n2c1CCCCC2)c1ccccc1	46%	-4%	6	-19%	11%[12.7 µM]	-15%
S=C(Nc1ccc(Nc2ccccc2)cc1)NC1CCCCCC1	?	13µM*	-2	20µM*	16µM*	?
CCN1CCN(C(c2cccc(F)c2)c2c(O)cc(C)n(Cc3ccco3)c2=O)CC1 (centres undefined)	18%[57 µM]	-14%	.	-35%	?	.
C=CCNC(=O)c1c[nH]c2ccc(S(=O)(=O)N(C)c3ccc(OCC)cc3)cc2c1=O	26%	2%	3	-5%	15%	-15%
COc1ccc(C(CNCC(O)COc2c(C)ccc(C)c2C)N(C)C)cc1 (centres undefined)	3%	56µM*	7	22µM*	-19%	1%
O=C(O)CC/C(=C\c1ccc(N2CCOCC2)c([N+](=O)[O-])c1)c1nc2ccccc2s1	-11%	35µM*	1	?	?	-18%
CCc1c(C)c2cc3c(c(C)c2oc1=O)OCN(CCc1ccccc1F)C3	93%	13%	.	-15%	8%[59 µM]	.
c1ccc(-c2nn[nH]n2)nc1	27%	5.6µM*	11	7.1µM*	.	0%
O=C(NCC1CCCO1)C(=O)N/N=C/c1ccccc1C(=O)O (centres undefined)	8%	-34%	-8	-16%[11.4 µM]	14%	27µM*
COc1ccc(N2CCN(CCNC(=O)CCC(=O)NNc3nc4ccccc4c4nc(C)nn34)CC2)cc1	38%	-15%	1	-4%	15%	-11%
COc1ccc(C2(CNC(=O)C(=O)Nc3ccc(C)c(Cl)c3)CCCC2)cc1OC	3%	0%	.	-22%	-2%[59 µM]	.
Nc1c(-c2ccccc2)sc2ccc3ccccc3[n+]12	27%	-37%	1	5%	1µM*	?
CCn1c(CSc2nc3ccccc3s2)nc2ccccc21	31%	-3%	.	-8%	10µM*	-5%
O=C(c1cc(C(F)(F)F)cc(C(F)(F)F)c1)N1CCC2(CC1)CN(c1ncccn1)C2	.	.	.	.	0%[12.7 µM]	.
CN1OC[C@@H]2CN(Cc3cc(Cl)cc(Cl)c3)[C@H](c3cccc(Br)c3)C[C@@H]21	40%	.	38	-10%	.	-1%
Cc1cc(C)c2nc(-c3ccccn3)cc(C(=O)NCCc3ccc(S(N)(=O)=O)cc3)c2c1	15%	9%	-28	-17%	35µM*	30µM*
